Assay outcomes from PubChem BioAssay.
S1P4 agonist – activates the human S1P4 receptor. O95977. S1P4-expressing cell line, agonist reporter assay. activation, % at 4.98 µM. 0.35% of 220,000 active; in the data active = activation above about 11%
S1P3 antagonist – S1P3 (human) receptor antagonism; Q99500; CHO S1P3 NFAT-BLA reporter, FRET fluorescence, antagonist mode; inhibition, % at 4.98 µM; AID 485; 0.27% of 170,000 active;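 active = inhibition above the plate cutoff, the mean inhibition of test wells on that plate plus 3 SD, cut at about 28% in these data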;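 also: cells challenged with S1P at its EC80 of 0.8 µM; blue over green emission ratio from cleaved BLA substrate after 4 h stimulation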
Target sequence (Q99500 whole entry, looked up): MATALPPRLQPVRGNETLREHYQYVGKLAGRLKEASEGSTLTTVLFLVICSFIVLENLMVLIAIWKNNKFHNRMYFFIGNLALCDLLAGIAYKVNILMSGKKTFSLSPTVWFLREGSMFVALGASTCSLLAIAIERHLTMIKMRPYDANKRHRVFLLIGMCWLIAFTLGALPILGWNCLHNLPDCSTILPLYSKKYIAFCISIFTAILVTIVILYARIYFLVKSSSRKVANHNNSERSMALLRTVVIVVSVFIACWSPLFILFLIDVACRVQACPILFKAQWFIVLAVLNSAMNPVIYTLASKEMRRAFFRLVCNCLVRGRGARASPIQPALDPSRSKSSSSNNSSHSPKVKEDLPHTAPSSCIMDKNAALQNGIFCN
EP2 antag – blocks the human prostaglandin E2 receptor EP2. 0.52% of 260,000 active. inhibition, % at 25 µM. AID 1422. C6 glioma cells expressing human EP2, cAMP TR-FRET; cells stimulated with saturating PGE2. P43116;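 active = percent inhibition above 40 after rounding to a whole number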;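 also: rat C6 glioma host cells with rolipram phosphodiesterase inhibitor present; the protocol text gives 20 µM as final concentration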
EP2 mod – EP2 receptor (human) modulation; P43116; EP2-expressing cells, cAMP HTRF FRET, PGE2 co-stimulation; induction, % at 25 µM; 0.83% of 260,000 active; AID 940;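 active = compounds whose cAMP rise, as percent of the full-agonist control response, exceeds 60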;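 also: rat C6 glioma line stably carrying human EP2 under a CMV promoter; the protocol text gives 20 µM as final concentration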
S1P4 antagonist – human S1P4 receptor antagonism | S1P4-expressing cells, antagonist mode, reporter read-out | inhibition, % at 4.98 µM | 0.26% of 220,000 active; in the data active = inhibition above about 29%
INS promoter inh – TRM-6 insulin promoter activity inhibition | 0.9% of 130,000 active | AID 1273 | TRM-6 cells (human fetal islet line), insulin promoter-eGFP reporter, imaging; reporter expression induced with tamoxifen | inhibition, % at 2 µM;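 active = inhibition above the mean plus 3 SD, with well images judged a real hit on visual review, cut at about 60% in these data, passing the limit was not always enough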
Each line names hits and unclear results; the compound was inactive in the other large screens; ! = not confirmed by another sample. Rows were chosen to be rich in hits. Some 2.4% of all compounds tested hit in one or more screens of this group.

CCCCCCSc1nc2c(c(=O)[nH]c(=O)n2C)n1C	EP2 mod 64 (no result: INS promoter inh)
CCC(=O)NC1=C(Cl)C(=O)C(NC(=O)CC)=C(Cl)C1=O	EP2 antag 117 (no result: INS promoter inh)
Cc1ccc(-c2nnc(SCC(=O)Nc3ccc4c(c3)OCCO4)n2C)cc1	none (no result: S1P4 agonist, S1P3 antagonist, S1P4 antagonist, INS promoter inh)
Cc1nn(-c2ccccc2)c(C)c1N	INS promoter inh 75
CCCC(C)NC(=O)Cc1ccc(Br)cc1 (stereo unspecified)	none
Cc1nc(-n2nnc3ccccc32)c2c3c(sc2n1)CCCC3	EP2 mod 61 (no result: S1P3 antagonist)
CCCc1cc(C(F)(F)F)c(C#N)c(=O)[nH]1	INS promoter inh 68 (no result: S1P3 antagonist)
COCCn1c(SCC(=O)N2CCCC2)nnc1-c1cc2c(C)nn(-c3ccccc3)c2s1	none (no result: S1P4 agonist, S1P3 antagonist, S1P4 antagonist, INS promoter inh)
COc1ccc([C@@H]2C[C@H](C(=O)NC(C)C)N(C)S(=O)(=O)N2)cc1OC	none (no result: S1P4 agonist, S1P3 antagonist, EP2 antag, S1P4 antagonist, INS promoter inh)
CCCc1c2ccccc2nc2ccccc12	INS promoter inh 85
Cc1cc(-c2ccc(Cl)cc2Cl)c(C#N)c(=O)[nH]1	none (no result: INS promoter inh)
COCOc1cc(O)c(C(=O)/C=C/c2ccccc2)c(OCOC)c1	none (no result: S1P4 agonist, S1P3 antagonist, EP2 mod, S1P4 antagonist, INS promoter inh)
COc1ccc(NC(=S)NNC(=O)CCn2cc([N+](=O)[O-])cn2)cc1	INS promoter inh 88
Cc1ccc(CNC(=O)Cn2cncn2)cc1	none (no result: S1P3 antagonist)
CCCCCSc1nc2c(c(=O)[nH]c(=O)n2C)n1CCc1ccccc1	S1P3 antagonist 102 (no result: S1P4 agonist, EP2 mod, S1P4 antagonist, INS promoter inh)
O=c1[nH]c2ccc(S(=O)(=O)N3CCCCC3CN3CCCCC3)cc2[nH]1 (stereo unspecified)	none (no result: S1P4 agonist, S1P3 antagonist, S1P4 antagonist, INS promoter inh)
O=C(CSc1nnc(-c2cccnc2)n1-c1cccc(Cl)c1)N1CCCCC1	none (no result: S1P4 agonist, S1P3 antagonist, S1P4 antagonist, INS promoter inh)
C=CCNC(=O)C1CCN(S(=O)(=O)c2cc(OC)ccc2OC)CC1	none (no result: S1P4 agonist, S1P3 antagonist, S1P4 antagonist, INS promoter inh)
CC1=C(C(=O)OCc2ccc(C)cc2)C(c2ccc(O)c([N+](=O)[O-])c2)NC(=O)N1 (stereo unspecified)	INS promoter inh 89
COc1ccc(C2CC(C(F)(F)F)n3nc(C(=O)O)cc3N2)cc1OC (stereo unspecified)	EP2 mod 62
Cc1cccc(Nc2nc(N)c3ccccc3n2)c1	none (no result: S1P4 agonist, S1P3 antagonist, S1P4 antagonist, INS promoter inh)
COc1ccc(C2C3=C(Nc4ncnn42)c2ccccc2OC3c2ccccc2)cc1OC (stereo unspecified)	none (no result: S1P4 agonist, S1P3 antagonist, S1P4 antagonist, INS promoter inh)
Cc1ccc(-c2cc(C(=O)N3C(C)CCCC3C)no2)cc1 (stereo unspecified)	none (no result: S1P4 agonist, S1P3 antagonist, S1P4 antagonist, INS promoter inh)
O=C(Nc1nc2ccsc2c(=O)s1)c1ccc(Cl)cc1	EP2 antag 43 (no result: INS promoter inh)
CCc1cccc(CC)c1NC(=O)CSc1nnc(NC(=O)C2CC2)s1	none (no result: S1P4 agonist, S1P3 antagonist, S1P4 antagonist, INS promoter inh)
OC(CN1CCN(c2ccc(F)cc2)CC1)c1ccc2c(c1)OCCCO2 (stereo unspecified)	none (no result: S1P4 agonist, S1P3 antagonist, S1P4 antagonist, INS promoter inh)
C/C(=N\Nc1cc(C(F)(F)F)ccc1Cl)c1ccccc1O	EP2 mod 65, INS promoter inh inconclusive
C[N+](C)(C)CCC(=O)c1cccc2ccccc12	EP2 antag 106 (no result: S1P4 agonist, S1P3 antagonist, S1P4 antagonist, INS promoter inh)
CCn1cc(CN(Cc2ccc(OC)cc2OC)CC2CCCO2)c(C)n1 (stereo unspecified)	none (no result: S1P4 agonist, S1P3 antagonist, S1P4 antagonist, INS promoter inh)
COc1cc(Cc2cnc(N)nc2N)cc(OC)c1OC	S1P4 agonist 18!
O=c1oc2cc(O)c(Cl)cc2c2ccccc12	EP2 mod 61
Cc1ccc(-n2nnnc2SCC(=O)Nc2nc3c(s2)CCCC3)cc1C	none (no result: S1P4 agonist, S1P3 antagonist, S1P4 antagonist, INS promoter inh)
Cc1ccc(CNS(=O)(=O)NCc2ccc(Cl)cc2)cc1	none (no result: INS promoter inh)
O=C1c2ccccc2-c2ccc(N=[N+]([O-])c3ccc4c(c3)C(=O)c3ccccc3-4)cc21	EP2 antag 51 (no result: S1P4 agonist, S1P3 antagonist, S1P4 antagonist, INS promoter inh)
Cc1ccc(C)c(-c2csc(N)c2C(=O)OC(C)C)c1	EP2 mod 63 (no result: S1P3 antagonist)
CC(NC(=O)c1ccc(N(C)C)cc1)C1CC2CCC1C2 (stereo unspecified)	S1P4 antagonist 34 (no result: S1P3 antagonist, EP2 antag)
COc1ccc(CNC(=O)Cn2cncn2)cc1OC	INS promoter inh 89
O=c1c2ccccc2n(CC(O)CN2CCCCC2)c2ccccc12 (stereo unspecified)	none (no result: INS promoter inh)
N/C(=N\OC(=O)COc1ccc2ccccc2c1Br)c1ccccn1	EP2 mod 62 (no result: INS promoter inh)
O=C(Nc1ccc(Cc2nc3ccccc3[nH]2)cc1)C1CCCCC1	none (no result: S1P4 agonist, S1P3 antagonist, S1P4 antagonist, INS promoter inh)
CCOC(=O)c1nn(-c2ccccc2)c2nnc(Cc3ccc(C)cc3)c(=O)n12	INS promoter inh 77
COC(=O)c1sc2ncccc2c1OCc1c(Cl)cccc1Cl	EP2 mod 62 (no result: S1P3 antagonist, INS promoter inh)
CC(C)n1c(N2CCN(C(=O)N3CCOCC3)CC2)nc2ccccc21	none (no result: S1P4 agonist, S1P3 antagonist, S1P4 antagonist, INS promoter inh)
CCOC(=O)c1c(-c2ccncc2)csc1N	none
